The record followed here is the supplement of paper PMC9794691.

Common to all, as to test: area under confluence curve of osimertinib + compound combination regimen (DTP regrowth); compare to osimertinib-only DTP control AUC of the same experiment (AUC (confluence x time, arbitrary))
In one experiment the test system is H1975. As to conditions: test compound dose 1000 nM, DMSO control AUC in same experiment: 15857. The gist of the method:
(§1)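 Two schedules were compared in EGFR-mutant NSCLC lines. In one, the EGFR inhibitor and a fixed-dose test compound were given together up to the persister stage (10–21 days), followed by drug-free medium. In the other, the inhibitor alone came first and the test compound second. Prism calculated the area under the IncuCyte confluence–time curve, taking the median of triplicates where these were available.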

The next experiment has as its system HCC2279. As to conditions: test compound dose 1000 nM, DMSO control AUC in same experiment: 14404. In a few lines: as §1
The next experiment deals with HCC2935. The conditions noted are these: test compound dose 1000 nM, DMSO control AUC in same experiment: 19215. In a few lines:
as §1

In another experiment the test system is HCC4006. As to conditions: test compound dose 1000 nM, DMSO control AUC in same experiment: 18415. In a few lines:
as §1

A further experiment relates to HCC827. The conditions noted are these: test compound dose 1000 nM, DMSO control AUC in same experiment: 21320. The gist of the method: as §1
The subject of the next experiment is II-18. The conditions noted are these: test compound dose 1000 nM, DMSO control AUC in same experiment: 11834. The gist of the method:
as §1

In another experiment the test system is PC9. In a few lines: as §1
Setting [1] is: dosing schedule: sequential, osimertinib-only DTP control AUC in same experiment: 22968.
The mark [2] stands for this setting: dosing schedule: upfront, osimertinib-only DTP control AUC in same experiment: 27164.
[3] abbreviates: dosing schedule: sequential, osimertinib-only DTP control AUC in same experiment: 26096.
Where [4] appears, read: dosing schedule: upfront, osimertinib-only DTP control AUC in same experiment: 33120.
The mark [5] stands for this setting: dosing schedule: sequential, osimertinib-only DTP control AUC in same experiment: 22314.
Where [6] appears, read: dosing schedule: upfront, osimertinib-only DTP control AUC in same experiment: 29846.
Setting [7] is: dosing schedule: sequential, osimertinib-only DTP control AUC in same experiment: 12791.
[8] abbreviates: dosing schedule: upfront, osimertinib-only DTP control AUC in same experiment: 17269.
The mark [9] stands for this setting: dosing schedule: sequential, osimertinib-only DTP control AUC in same experiment: 15330.
[10] abbreviates: dosing schedule: upfront, osimertinib-only DTP control AUC in same experiment: 20798.
Setting [11] is: dosing schedule: sequential, osimertinib-only DTP control AUC in same experiment: 8624.
The mark [12] stands for this setting: dosing schedule: upfront, osimertinib-only DTP control AUC in same experiment: 10856.

Consider `O=C(c1cc(Cc2n[nH]c(=O)c3ccccc23)ccc1F)N1CCN(C(=O)C2CC2)CC1` [Olaparib] + C=CC(=O)Nc1cc(Nc2nccc(-c3cn(C)c4ccccc34)n2)c(OC)cc1N(C)CCN(C)C [osimertinib], for which the “area under confluence curve” value in the experiment on H1975 (setting [1]) was 19500; in the experiment on H1975 (setting [2]), 21000; in the experiment with HCC2279 (setting [3]) it was 23100; with HCC2279 (setting [4]), 29800; with HCC2935 (setting [5]) it was 20700; with HCC2935 (setting [6]) it was 26000. Also, the “area under confluence curve” value in the experiment with HCC4006 (setting [7]) was 11700; in the experiment with HCC4006 (setting [8]), 18000; in the experiment with HCC827 (setting [9]), 12400; with HCC827 (setting [10]), 23700; with II-18 (setting [11]), 9480; with II-18 (setting [12]) it was 9420.

Consider `Cc1nc(Nc2n[nH]c3c2CN(C(=O)N[C@H](CN(C)C)c2ccccc2)C3(C)C)c2sccc2n1` + C=CC(=O)Nc1cc(Nc2nccc(-c3cn(C)c4ccccc34)n2)c(OC)cc1N(C)CCN(C)C [osimertinib], for which the “area under confluence curve” value in the experiment on PC9 (test compound dose 100 nM, dosing schedule: sequential, osimertinib-only DTP control AUC in same experiment: 14258, DMSO control AUC in same experiment: 20347) turned out to be 3500; in the experiment on PC9 (test compound dose 100 nM, dosing schedule: upfront, osimertinib-only DTP control AUC in same experiment: 21499, DMSO control AUC in same experiment: 20347), 12300.

Consider `Oc1nc(-c2ccc(C(F)(F)F)cc2)nc2c1CSCC2` + C=CC(=O)Nc1cc(Nc2nccc(-c3cn(C)c4ccccc34)n2)c(OC)cc1N(C)CCN(C)C [osimertinib], for which the “area under confluence curve” value in the experiment on PC9 (test compound dose 300 nM, dosing schedule: sequential, osimertinib-only DTP control AUC in same experiment: 12502, DMSO control AUC in same experiment: 49143) was 9570; in the experiment with PC9 (test compound dose 300 nM, dosing schedule: upfront, osimertinib-only DTP control AUC in same experiment: 28310, DMSO control AUC in same experiment: 49143), 8680.

As to `Nc1ccc(/C=C/C(=O)NCc2cc3cc(-c4ccc(C(=O)N5CCC(F)(F)CC5)cc4)cc(-c4ccc(F)cc4)c3o2)cn1` + C=CC(=O)Nc1cc(Nc2nccc(-c3cn(C)c4ccccc34)n2)c(OC)cc1N(C)CCN(C)C [osimertinib], the “area under confluence curve” value was 6800 with PC9 (test compound dose 100 nM, dosing schedule: sequential, osimertinib-only DTP control AUC in same experiment: 14258, DMSO control AUC in same experiment: 21913) and 12200 with PC9 (test compound dose 100 nM, dosing schedule: upfront, osimertinib-only DTP control AUC in same experiment: 21499, DMSO control AUC in same experiment: 21913).

On to `NC(=O)Nc1cc(-c2cccc(F)c2)sc1C(=O)N[C@H]1CCCNC1` + C=CC(=O)Nc1cc(Nc2nccc(-c3cn(C)c4ccccc34)n2)c(OC)cc1N(C)CCN(C)C [osimertinib], for which the “area under confluence curve” value in the experiment with PC9 (test compound dose 5 nM, dosing schedule: sequential, osimertinib-only DTP control AUC in same experiment: 7760, DMSO control AUC in same experiment: 29563) was 4940; in the experiment with PC9 (test compound dose 5 nM, dosing schedule: upfront, osimertinib-only DTP control AUC in same experiment: 11798, DMSO control AUC in same experiment: 29563), 9410.

As for `Cc1onc(C(=O)N2CCN(C(c3ccc(Cl)cc3)c3ccc(Cl)cc3)CC2)c1[N+](=O)[O-]` + C=CC(=O)Nc1cc(Nc2nccc(-c3cn(C)c4ccccc34)n2)c(OC)cc1N(C)CCN(C)C [osimertinib], the “area under confluence curve” value was 823 in the experiment with PC9 (test compound dose 1000 nM, dosing schedule: sequential, osimertinib-only DTP control AUC in same experiment: 8716, DMSO control AUC in same experiment: 45737) and 19300 with PC9 (test compound dose 1000 nM, dosing schedule: upfront, osimertinib-only DTP control AUC in same experiment: 11096, DMSO control AUC in same experiment: 45737).

For the molecule `Cc1nc(N2CCC3(CC2)CO[C@@H](C)[C@H]3N)c(CO)nc1-c1cccc(Cl)c1Cl` + C=CC(=O)Nc1cc(Nc2nccc(-c3cn(C)c4ccccc34)n2)c(OC)cc1N(C)CCN(C)C [osimertinib], the “area under confluence curve” value in the experiment on H1975 (setting [1]) worked out at 15500; in the experiment on H1975 (setting [2]), 17800; in the experiment with HCC2279 (setting [3]) it was 16900; in the experiment on HCC2279 (setting [4]) it was 21000; in the experiment with HCC2935 (setting [5]) it was 19500; with HCC2935 (setting [6]) it was 27200. For the same molecule, the “area under confluence curve” value in the experiment with HCC4006 (setting [7]) is 9900; with HCC4006 (setting [8]) it was 14300; in the experiment with HCC827 (setting [9]), 6150; with HCC827 (setting [10]), 13400; in the experiment with II-18 (setting [11]), 2640; with II-18 (setting [12]), 3200. Further, the “area under confluence curve” value with PC9 (test compound dose 1000 nM, dosing schedule: sequential, osimertinib-only DTP control AUC in same experiment: 10671, DMSO control AUC in same experiment: 21678) is 9600; with PC9 (test compound dose 1000 nM, dosing schedule: sequential, osimertinib-only DTP control AUC in same experiment: 13130, DMSO control AUC in same experiment: 20567), 7660; in the experiment on PC9 (test compound dose 1000 nM, dosing schedule: upfront, osimertinib-only DTP control AUC in same experiment: 18577, DMSO control AUC in same experiment: 20567), 13500; with PC9 (test compound dose 1000 nM, dosing schedule: upfront, osimertinib-only DTP control AUC in same experiment: 19512, DMSO control AUC in same experiment: 21678), 10500.

Regarding `CCN(c1cc(-c2ccc(CN3CCOCC3)cc2)cc(C(=O)NCc2c(C)cc(C)[nH]c2=O)c1C)C1CCOCC1` [Tazemetostat] + C=CC(=O)Nc1cc(Nc2nccc(-c3cn(C)c4ccccc34)n2)c(OC)cc1N(C)CCN(C)C [osimertinib], the “area under confluence curve” value stood at 11100 with PC9 (test compound dose 1000 nM, dosing schedule: sequential, osimertinib-only DTP control AUC in same experiment: 14030, DMSO control AUC in same experiment: 30326) and 16200 in the experiment with PC9 (test compound dose 1000 nM, dosing schedule: upfront, osimertinib-only DTP control AUC in same experiment: 20885, DMSO control AUC in same experiment: 30326).

With `C[C@@H](Oc1cc(-c2cnn(C3CCNCC3)c2)cnc1N)c1c(Cl)ccc(F)c1Cl` [Crizotinib] + C=CC(=O)Nc1cc(Nc2nccc(-c3cn(C)c4ccccc34)n2)c(OC)cc1N(C)CCN(C)C [osimertinib], the “area under confluence curve” value with H1975 (setting [1]) turned out to be 9770; with H1975 (setting [2]) it was 9330; with HCC2279 (setting [3]), 23100; in the experiment with HCC2279 (setting [4]) it was 32900; with HCC2935 (setting [5]), 21400; with HCC2935 (setting [6]) it was 33400. In addition, the “area under confluence curve” value in the experiment on HCC4006 (setting [7]) came to 12500; in the experiment on HCC4006 (setting [8]), 13000; in the experiment with HCC827 (setting [9]), 10400; with HCC827 (setting [10]), 15000; in the experiment with II-18 (setting [11]), 1450; in the experiment on II-18 (setting [12]), 10800. The “area under confluence curve” value with PC9 (test compound dose 1000 nM, dosing schedule: sequential, osimertinib-only DTP control AUC in same experiment: 15001, DMSO control AUC in same experiment: 22064) was determined as 8360; with PC9 (test compound dose 1000 nM, dosing schedule: upfront, osimertinib-only DTP control AUC in same experiment: 24924, DMSO control AUC in same experiment: 22064), 7510.
